This passage reports inhibition results from PubChem BioAssay AID1578 (Sanford-Burnham Center for Chemical Genomics, 2009).

Usually inhibition stands for the drop in the measured response relative to a control, in per cent.

Structures are written as SMILES. The campaign covered roughly 290,000 compounds. About 3,000 (1%) were called active. This is one part of a sample in which actives are shown more often than they occur. Values without a mark were called inactive. No stated cut-off is given here; in the data, active means inhibition mostly above about 36% (no sharp cut-off); inactive means mostly below about 34%.

The assay in a line: NOD1 signaling inhibitors, primary screen, cell-based, luminescence, uHTS (AID 1578).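 Further: HEK-293T reporter cells stimulated with the NOD1 agonist gamma-tri-DAP.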 Particulars: NOD1-driven NF-kB luciferase reporter cells, at 4 µM, stronger effect = higher value.
`CCOc1ccc2c(c1)OC(c1ccc(OC)cc1)(C(F)(F)F)NC2=O` (stereo not drawn): the inhibition was -30.6%.

For the molecule `Cc1oc2c(c(=O)c1C)C(=O)CC(c1ccccc1)C2` (stereo not drawn), the inhibition is -15.6%.

With `COc1ccc(S(=O)(=O)NNC(=O)C2CC(c3cccnc3)=NO2)cc1` (stereo not drawn), the inhibition was -24.9%.

As for `COc1ccc(C(=O)C[n+]2ccc3ccccc3c2C)cc1`, the inhibition is -2.3%.

Regarding `CCCCN(CC)S(=O)(=O)c1ccc2c(c1)n(C)c(=O)c(=O)n2C`, the inhibition was -6%.

`CCOc1ccc(C(=O)COC(=O)CC)cc1`: the inhibition is -16%.

`CCN(C(=O)Cn1c(=O)oc2ccccc21)c1cccc(C)c1`: the inhibition is 2.1%.

On to `O=C(O)CN1CCCCCC1=O`, for which the inhibition was -31.2%.

Turning to `O=C(c1ccc(Br)c([N+](=O)[O-])c1)N1CCN(Cc2ccccc2)CC1`, the inhibition was -6.4%.

In the case of `Cc1ccccc1NC(=O)c1c(-c2ccccc2)noc1C`, the inhibition was -7.9%.

Take `COc1ccc(N2CCN(C(CNC(=O)C(=O)NCc3ccc4c(c3)OCO4)c3ccco3)CC2)cc1` (stereo not drawn): the inhibition is -7.2%.

With `Cc1ccc(CC2S/C(=N/c3ccccn3)NC2=O)cc1` (stereo not drawn), the inhibition is 17%.

As to `C(=N\Nc1nc2ccccc2[nH]1)/c1ccncc1`, the inhibition was -22%.

As to `NC(=O)c1ccc(Oc2ccc(Cl)cc2)c([N+](=O)[O-])c1`, the inhibition is 2.7%.

Turning to `O=C(COc1ccc(Cl)cc1)NCCCn1ccnc1`, the inhibition was -7.5%.

For `O=C(NS(=O)(=O)Nc1ccc(Br)cn1)c1c[nH]c2ccccc12`, the inhibition was 31.1%.

Take `Cc1ccc(S(=O)(=O)c2nc(S(C)(=O)=O)sc2N2CCCC2)cc1`: the inhibition was -19.8%.

On to `CCOC(=O)Cn1c(C)c(Br)c(COC)c(C#N)c1=O`, for which the inhibition was -13.2%.

As to `Cc1ccc2c(C)nc(Nc3nc(CSc4nc5ccccc5[nH]4)cc(=O)[nH]3)nc2c1`, the inhibition was 90.5% (active).

For the molecule `O=C(COC(=O)C12CC3CC(CC(C3)C1)C2)Nc1ccccc1F`, the inhibition was -23.3%.

On to `CC1=NN(c2ccccc2)C(=O)C1=C(C)C`, for which the inhibition was -15.5%.

With `CCOC(=O)CSc1ccc2nnc(-c3ccccc3)n2n1`, the inhibition was -21.3%.

`COC(=O)c1ccc(C(=O)OC)c(NC2=NS(=O)(=O)c3ccccc32)c1`: the inhibition was -20.3%.

On to `Cc1ccc(SCCC(=O)NCCSCc2ccccc2C)cc1`, for which the inhibition is -35.1%.

Take `Cc1noc(C)c1C(=O)OCC(=O)Nc1ccccc1Oc1ccccc1`: the inhibition is -14%.

Turning to `COc1cscc1C(N)=O`, the inhibition was 6.7%.

As to `CCOC(=O)N(NC(=O)C(O)(c1ccccc1)c1ccccc1)c1ccccc1`, the inhibition is -25.2%.

Take `Cc1ccc2nc3sc(C(=O)Nc4ccc(N5CCOCC5)cc4)c(N)c3cc2c1`: the inhibition was -21.9%.

Regarding `Cc1ccccc1NC(=O)c1ccccc1-c1ccccc1`, the inhibition was -24.9%.

Regarding `CCc1c(C)c(C#N)c2nc3ccccc3n2c1Cl`, the inhibition is 62.6%.

Regarding `Cc1ccc(C)c(S(=O)(=O)NCc2ccncc2)c1`, the inhibition was 34.2%.

Regarding `Cc1nc(C(=O)NCc2ccccc2)sc1C1(C)CC(c2cccc([N+](=O)[O-])c2)=NO1` (stereo not drawn), the inhibition was -0.1%.

As for `C=CCn1c(=O)c2ccc(C(=O)NCc3ccccc3)cc2n(Cc2cccc(Cl)c2)c1=O`, the inhibition is 61.7%.

Turning to `COc1ccc(CCNC(=O)CC2SC(=NCCC(C)C)NC2=O)cc1OC` (stereo not drawn), the inhibition is -12.2%.

For `Cn1c2ccccc2c(=O)c2ccc(C#CC3(N)CCCCC3)cc21`, the inhibition is 30.6%.

Consider `O=c1[nH]c([N+](=O)[O-])nn1C(c1ccccc1)c1ccccc1`, for which the inhibition is 6.5%.

For the molecule `Brc1ccc2ncnc(NCc3ccccc3)c2c1`, the inhibition was 93.1% (active).

As to `O=C1CCc2cc(S(=O)(=O)NC(Cc3ccccc3)C(=O)NC3CCCC3)ccc2N1` (stereo not drawn), the inhibition was -11.4%.

Consider `CSc1ccc(Cl)c(C(=O)OCC(=O)N(C)CCC#N)c1`, for which the inhibition is -28.1%.

With `Cc1ccc(SCC(=O)NCCN2C(=O)CSC2=O)c(C)c1`, the inhibition is -23.2%.

In the case of `COc1cc(OC)c(C(=O)/C=C/c2ccccc2)c(O)c1O`, the inhibition was 21.4%.

`CC1CC(=S)Nc2ccccc2N1Cc1ccccc1` (stereo not drawn): the inhibition was -2.8%.

For the molecule `CC(C)(C)OC(=O)NC(Cc1ccccc1)C(=O)N1CCC(C(=O)NCC(=O)Nc2ccc(F)cc2)CC1` (stereo not drawn), the inhibition is -18%.

For `c1ccc(Cc2nnc3sc(C4COc5ccccc5O4)nn23)cc1` (stereo not drawn), the inhibition was 107% (active).

On to `CCN(CC)c1ccc(NC(=O)CN2C(=O)CC(C)(C)S(=O)(=O)c3ccccc32)c(C)c1`, for which the inhibition is -6.7%.

Turning to `CC(C)c1ccc2c(c1)c(SC(C)(C)C)c(CC(C)(C)C(=O)O)n2Cc1ccc(Cl)cc1`, the inhibition is 37.3% (active).

For the molecule `Cc1ccc(N=Cc2nc(-c3ccc(C)cc3)oc2O)cc1`, the inhibition was 21.9%.

As for `O=S(=O)(Nc1ccc2cn[nH]c2c1)c1ccc(Cl)cc1`, the inhibition was -12.5%.

With `Cc1cc(C)n(NC(=S)NC2CCCC2)c(=O)c1C#N`, the inhibition was -10.5%.

Consider `CCN(CC)S(=O)(=O)c1cc(NC(=O)Cn2ncc(Cl)c(Cl)c2=O)ccc1C`, for which the inhibition was 62.3% (active).

On to `COc1ccc(NC(=S)Nc2ccccn2)cc1`, for which the inhibition is 6.6%.

Take `O=C(Cn1ncc(Cl)c(Cl)c1=O)N1CCN(Cc2ccccc2)CC1`: the inhibition was 84.9% (active).

Regarding `Cc1ccc(Cn2nnc3c(=O)[nH]c(C4CCCN(S(=O)(=O)c5ccc(F)cc5)C4)nc32)cc1` (stereo not drawn), the inhibition is -17.1%.

With `C=CCNC(=S)N1CCC(C(=O)c2ccc(F)cc2)CC1`, the inhibition was -20.4%.

Take `CCOc1ccc2nc(SCC(=O)c3ccc(O)cc3O)sc2c1`: the inhibition is 51.8% (active).

Turning to `O=C(NNC1=C(C(=O)C(F)(F)F)CCC1)c1cccc(O)c1`, the inhibition was -26.1%.

For the molecule `O=C(c1ccc(N2CCCC2)c([N+](=O)[O-])c1)N1CCN(c2ccccn2)CC1`, the inhibition is -8.1%.

For the molecule `COc1ccc(OCc2cc(C(=O)N(C)Cc3nnc(C)o3)no2)c(Cl)c1`, the inhibition was -5.8%.

As to `O=C(c1ccc(F)cc1)N1CCN(c2ccc([N+](=O)[O-])c(N3CCOCC3)c2)CC1`, the inhibition was -17.8%.

On to `COc1ccc(Sc2nnc(Cc3ccccc3)c3ccccc23)cc1`, for which the inhibition is 46.4%.

Turning to `N#CC(C#N)=C1C=CC=CN1/C(=C\c1ccco1)C(=O)c1ccc(Br)cc1`, the inhibition is -10.9%.

Regarding `COC(=O)c1cccc(NC(=O)CCSc2ccc(Cl)cc2)c1C`, the inhibition was -10.1%.

Regarding `Cn1c(=O)n(/N=C/c2ccccc2)c2ccccc21`, the inhibition is -23.6%.

`CCCCC(=O)Nc1cc(NC(=O)CC)ccc1Cl`: the inhibition was -13.8%.

On to `CCC(=O)Nc1nc2ccccc2n1Cc1ccc(C)cc1`, for which the inhibition was 31.5%.

Consider `CC(C)n1cc(CN2CCC(n3nccc3NC(=O)CCCc3ccccc3)CC2)cn1`, for which the inhibition was -24.8%.

With `COc1ccc(-c2ccc3ccccc3n2)cc1`, the inhibition was -47%.

Take `O=C1/C(=C/c2ccccc2[N+](=O)[O-])COc2ccccc21`: the inhibition is 47.1% (active).

For the molecule `O=C(CSc1c(F)c(F)cc(F)c1F)Nc1ccc(C2SCCS2)cc1`, the inhibition was -7.2%.

As to `COc1ccc(/C=N/Nc2ccccc2C(=O)O)cc1Cn1cc([N+](=O)[O-])cn1`, the inhibition was -11.8%.

In the case of `CNc1ccc(/C=C2\COc3ccccc3C2=O)cc1[N+](=O)[O-]`, the inhibition is -7.1%.

Regarding `CC(C)Oc1ccc(Cc2n[nH]c(=S)n2Cc2ccccc2)cc1Cl`, the inhibition is -44.3%.

As for `C=CCc1c(OC(C)=O)c2ccccc2n(C)c1=O`, the inhibition was -38%.

Consider `COc1ccccc1C(=O)NC(=S)/C=C1/N(C)c2ccccc2C1(C)C`, for which the inhibition is 90.4% (active).

`COC(=O)CNC(=O)C(NC(=O)c1ccc(Cl)cc1)C(C)C` (stereo not drawn): the inhibition is 1.3%.

On to `Cc1ccc(S(=O)(=O)/N=C(\CCl)N2CCOCC2)cc1`, for which the inhibition is 72.3% (active).

Take `Cc1cccc(Nc2nc(NCC3CCCO3)nc(N)c2[N+](=O)[O-])c1` (stereo not drawn): the inhibition is -27.5%.

Turning to `CCOc1ccc2c(c1)OC(c1ccc(C)cc1)(C(F)(F)F)NC2=O` (stereo not drawn), the inhibition was 101% (active).

Take `Nc1c(Br)c(=O)[nH]c(=O)n1-c1ccccc1`: the inhibition was 6.9%.

On to `COCCN=c1scc(-c2ccc3c(c2)NC(=O)CO3)n1/N=C(\C)c1ccc(O)cc1`, for which the inhibition was -6.7%.

As for `O=C1/C(=C\c2ccccc2)CCc2c1[nH]c1ccccc21`, the inhibition was -31.1%.

`COC(=O)c1cccc(NC(=O)Cn2nnc3ccccc32)c1`: the inhibition was -17.8%.

Consider `O=C(Cc1cccc2ccccc12)N/N=C/c1ccc(Sc2cccc3cccnc23)o1`, for which the inhibition was 61.9%.

For `Cc1oc(-c2ccccc2Cl)nc1CSc1nc2c(c(=O)[nH]1)CCC2`, the inhibition is 34%.

`CCCCCCCC(=O)N/N=C(\C)c1cccnc1`: the inhibition was 7.8%.

Turning to `O=S(=O)(NCc1ccc(F)cc1)c1ccc(-n2cnnn2)cc1`, the inhibition is -14.1%.

Consider `COc1ccc(Oc2c(C(F)(F)F)oc3cc(OCC(=O)O)ccc3c2=O)cc1`, for which the inhibition was 4.6%.

On to `Cc1cc(C(=O)COc2ccc3ccc(=O)oc3c2)c(C)n1Cc1cccs1`, for which the inhibition was 22.1%.

`COc1cc(C2NC(=S)NC(C)=C2C(=O)Nc2ccc(C)cc2)ccc1O` (stereo not drawn): the inhibition was -50%.

For `Cc1cccc(Nc2nc(N)nc(CN3CCC(C)CC3)n2)c1C`, the inhibition was -38.2%.

Turning to `COc1ccc(-c2noc(N3CCC(C(=O)NCc4ccc(F)cc4)CC3)n2)cc1`, the inhibition was -38.2%.

Turning to `O=C(Oc1ccc(Cl)c2cccnc12)c1cccc([N+](=O)[O-])c1`, the inhibition was -6.9%.

As for `CCN(CC)CCNCc1cc(Br)ccc1OCC(=O)NCc1ccccc1`, the inhibition was 7.4%.

Turning to `C=CCNC(=O)c1ccccc1NC(=O)COc1ccccc1`, the inhibition is 27.8%.

As for `COc1ccc2nc(N3CCCCC3)c(C#N)cc2c1`, the inhibition is -123%.

Regarding `COCCCNC(=O)C(=O)Nc1cc2c3c(c1)CCC(=O)N3CCC2`, the inhibition is 19.6%.

Regarding `CC(=O)c1cc2c(cc1NC(=O)CCn1cccc1)OCO2`, the inhibition was 5%.

For `CN(C)S(=O)(=O)c1cccc(NC(=S)N/N=C/c2cc(Br)ccc2O)c1`, the inhibition is -11.2%.
